Records with an inconclusive call do not appear. Calls of active or inactive are those of the source. The call rests on the fitted dose curve; in most records, active means well fitted inhibition curve with a large enough effect; inconclusive means small, poorly fitted or top-dose-only effect, or another doubt; inactive means flat fitted curve, though single readings scatter.

Chain of D(2) dopamine receptor (Homo sapiens) (P14416 whole entry, looked up): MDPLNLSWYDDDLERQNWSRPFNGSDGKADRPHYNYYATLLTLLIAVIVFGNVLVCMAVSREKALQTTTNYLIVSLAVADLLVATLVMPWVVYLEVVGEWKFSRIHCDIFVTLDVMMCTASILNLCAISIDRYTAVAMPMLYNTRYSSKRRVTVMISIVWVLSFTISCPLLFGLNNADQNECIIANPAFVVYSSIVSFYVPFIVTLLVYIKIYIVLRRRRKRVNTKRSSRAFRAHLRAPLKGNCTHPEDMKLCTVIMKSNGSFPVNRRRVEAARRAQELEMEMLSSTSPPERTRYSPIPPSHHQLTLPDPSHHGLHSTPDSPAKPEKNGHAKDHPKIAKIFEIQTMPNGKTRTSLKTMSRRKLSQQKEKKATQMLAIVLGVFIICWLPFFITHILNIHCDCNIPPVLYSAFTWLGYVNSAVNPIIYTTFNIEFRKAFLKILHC

This assay deals with D(2) dopamine receptor (Homo sapiens) (UniProt P14416). Put plainly: HTS Assay for Allosteric Antagonists of the Human D2 Dopamine Receptor: SAR in D2 Beta Arrestin Assay. To be noted: DiscoveRx PathHunter D2 beta-arrestin recruitment, luminescence. From the text:
There is great interest in identifying small molecule ligands for G-protein coupled receptors (GPCRs) as nearly 50% of all FDA-approved drugs target these important receptor proteins. […] Amongst the dopamine receptors (DARs), the D2 is arguably one of the most validated drug targets in neurology and psychiatry. For instance, all receptor-based antiparkinsonian drugs primarily work via stimulating the D2 DAR, whereas all FDA-approved antipsychotic agents are antagonists of this receptor. The D2 DAR is also therapeutically targeted in other disorders such as restless legs syndrome, tardive dyskinesia, Tourette's syndrome, and hyperprolactinemia. […] This is an orthogonal assay to test the lead compounds against the D2 receptor, using a beta arrestin assay. NIH Molecular Libraries Probe Production Network [MLPCN] NIH Chemical Genomics Center [NCGC] Grant: NS0676421 PI Name: David Sibley, National Institutes of Neurological Disorders and Stroke
DiscoveRx D2 cells were thawed from frozen stock and seeded at 2,100 cells/ 3 uL/well media (DiscoveRx Plating Reagent 2) with MultiDrop Combi dispenser (Thermo Scientific, Logan, UT) onto white tissue culture treated 1536-well Aurora plates (Brooks Automation, Chelmsford, MA) and allowed to attach overnight at 37 deg C, 5% CO2. Next, 23 nL/well of compound solutions in DMSO were added with a pintool transfer (Kalypsis, San Diego, CA). As the positive control, 1 uL/well dopamine (EC100, 57 uM final concentration) diluted in buffer (HBSS + 10 mM HEPES + SMB + 0.1% Tween-20) was dispensed to 1 column of each plate. The rest of the plate was dispensed with buffer only, 1 uL/well as well. The cells were stimulated by compounds or dopamine control for 90 minutes at 37 deg C, 5% CO2, after which 1.5 ul/well of DiscoveRx detection reagent was added with BioRAPTR FRD dispenser. The detection reagent was prepared by mixing of Galacton Star Substrate, Emerald II solution and PathHunter buffer (supplied by the assay kit) together at 1:5:19 proportion accordingly just prior to dispensing. The plates were incubated at ambient temperature for 1 hour and then the luminescent signal was read on ViewLux plate reader (PerkinElmer, Waltham, MA).
For the compound `CCN1C(=O)c2ccccc2S(=O)c2ccc(C(=O)NCc3ccc(OC)cc3)cc21` (configuration not stated), the Potency was 2.89 µM (active).

For the compound `CN1C(=O)c2ccccc2[S@](=O)c2ccc(C(=O)NCc3ccc(Cl)cc3)cc21`, the Potency was 2.89 µM (active).

For `CCN1C(=O)c2ccccc2[S@](=O)c2ccc(C(=O)NCc3ccc(F)cc3)cc21`, the Potency is 0.576 µM (active).

In the case of `CN1C(=O)c2ccccc2[S@](=O)c2ccc(C(=O)NCc3ccc(Br)cc3)cc21`, the Potency was 1.02 µM (active).

As for `CCN1C(=O)c2ccccc2[S@](=O)c2ccc(C(=O)N[C@H](C)c3ccc4ccccc4c3)cc21`, the Potency was 2.89 µM (active).

Consider `CCN1C(=O)c2ccccc2[S@](=O)c2ccc(C(=O)NCc3ccc(C#N)cc3)cc21`, for which the Potency is 0.257 µM (active).

As for `CCN1C(=O)c2ccccc2[S@](=O)c2ccc(C(=O)N[C@H](C)c3ccc(Br)cc3)cc21`, the Potency was 1.29 µM (active).

Turning to `CN1C(=O)c2ccccc2[S@](=O)c2ccc(C(=O)NCCc3cccs3)cc21`, the Potency was 0.725 µM (active).

As to `CN1C(=O)c2ccccc2[S@](=O)c2ccc(C(=O)NCCN3CCCC3)cc21`, the Potency is 0.363 µM (active).

`CCN1C(=O)c2ccccc2[S@](=O)c2ccc(C(=O)NCc3ccc(OC)cc3)cc21`: the Potency is 1.15 µM (active).

For `CN1C(=O)c2ccccc2S(=O)c2ccc(C(=O)NCCc3cccs3)cc21` (configuration not stated), the Potency was 0.913 µM (active).

For the compound `CN1C(=O)c2ccccc2[S@](=O)c2ccc(C(=O)NCc3cccnc3)cc21`, the Potency was 2.89 µM (active).

Source of the values: PubChem BioAssay AID624495 (National Center for Advancing Translational Sciences (NCATS), 2012).
